Measured values as given in PubChem BioAssay (NCATS).
A number with no mark means an inactive call. Results filed as inconclusive are left out. Entries that show only a call come without a potency. Active and inactive are the calls of the source. Unless noted, calls come from the whole dose curve; as a rule, active = well fitted curve in the direction sought with a large enough effect; inconclusive = small, poorly fitted or top-dose-only effect, or another doubt; inactive = no such curve, though single readings can be large; an effect the other way counts as inactive or inconclusive.

Experiments:
[1] = target: DNA repair nuclease/redox regulator APEX1 (Homo sapiens) (UniProt P27695); test: qHTS Validation Assay for Inhibitors of the Human Apurinic/apyrimidinic Endonuclease 1 (APE1) (AID 1705;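 note: TAMRA fluorescence gain over two minutes as APE1 cuts a quenched THF abasic duplex; series mostly up to about 57 µM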)
Method in brief: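 Activity read as rising fluorescence (598 nm emission, 525 nm excitation) from incision of a TAMRA/BHQ-2 duplex carrying a THF abasic site (50 nM). Compound and enzyme sat 15 min at RT before substrate start; signal change between first and third 60-s reads.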

[2] = Validation screen for inhibitors of Lassa infection (AID 463096; calls by dose curve)
[3] = Validation screen for small molecules that induce DNA re-replication in MCF 10A normal breast cells (AID 463097); note: nearly all actives have a fitted effect of over 60% in size
Method in brief: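 Read-out is Hoechst total nuclear intensity by fluorescence scanning imager, flagging increased high-DNA-content nuclei. Compounds were incubated with MCF 10A cells for 48 hr (37 C, 5% CO2) before 40 min staining.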

[4] = target: M-phase phosphoprotein 8 (Homo sapiens) (UniProt Q99549); test: qHTS Validation Assay for Inhibitors for MPP8 Chromodomain Interactions with Methylated Histone Tails (AID 488949); note: nearly all actives have a fitted effect of over 55% in size; note: potency is the fitted concentration of half-maximal effect
Method in brief: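 AlphaScreen proximity signal from streptavidin donor and Ni-chelate acceptor beads (10 ug/mL each) reported binding of MPP8 to trimethyl-K9 H3(1-18) peptide, both at 50 nM. The complex formed 30 min before a 30 min compound exposure at room temperature, in PBS pH 7.4.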

[5] = target: Transient receptor potential cation channel subfamily V member 1 (Homo sapiens) (UniProt Q8NER1); test: HTS Assay for Compounds that Act as Enhancers of the Vanilloid Receptor 1 (AID 488979)
Method in brief: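 TRPV1 cells loaded with Fluo-8 calcium dye; compound added and Ca2+ signal (ex 480/em 520 nm) followed 3 min, then capsaicin at EC20 added and read 2 more min to detect enhancement.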

[6] = Validation screen for small molecules that induce DNA re-replication in SW480 colon adenocarcinoma cells (AID 504364)
Method in brief: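 250 cells/well; compound pinned in; 48 hr, 37 C, 5% CO2; Hoechst added, 40 min; nuclear fluorescence imaged, 405 ex / 500-530 em; re-replication scored as increase in high-intensity nuclei.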

[7] = target: Thyrotropin-releasing hormone receptor (Homo sapiens) (UniProt P34981); test: qHTS for Small Molecule Agonists and Allosteric Enhancers of Human TRH Receptor: Validation Screen for Agonists (AID 493127;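 active = calcium activation more than 3 SD above the typical response in the agonist read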;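 note: intracellular calcium rise by fluo-8 fluorescence before TRH EC20 addition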); settings: TRH receptor agonist cell assay; at 2 µM; hits give high values
Method in brief: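 Cells 2000/well, 10% FCS, 18 h 33.5C/5% CO2 → fluo-8 Ca dye, RT 30 min–1.5 h → FDSS baseline 10 × 1 s → compound added → 230 cycles (1 s/cycle) agonist mode. TRH controls.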

[8] = target: Glutathione peroxidase 1 (Homo sapiens) (UniProt P07203); test: Primary qHTS Assay for Inhibitors of Recombinant Selenoprotein Glutathione Peroxidase 1 (GPX1) (AID 1845191); note: nearly all actives have a fitted effect of over 65% in size
Method in brief: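 GR-coupled assay: compounds preincubated 30 min at room temperature with GPX1, then reaction started with CHP; final 10 nM GPX1, 1 mM GSH, 0.5 mM CHP, 0.5 mM NADPH, 100 nM GR, 0.01% BSA, pH 7.5 Tris buffer. NADPH fluorescence (340/450 nm) read at 0 and 15 min.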

Thyrotropin-releasing hormone receptor (Homo sapiens), sequence (P34981 whole entry, looked up): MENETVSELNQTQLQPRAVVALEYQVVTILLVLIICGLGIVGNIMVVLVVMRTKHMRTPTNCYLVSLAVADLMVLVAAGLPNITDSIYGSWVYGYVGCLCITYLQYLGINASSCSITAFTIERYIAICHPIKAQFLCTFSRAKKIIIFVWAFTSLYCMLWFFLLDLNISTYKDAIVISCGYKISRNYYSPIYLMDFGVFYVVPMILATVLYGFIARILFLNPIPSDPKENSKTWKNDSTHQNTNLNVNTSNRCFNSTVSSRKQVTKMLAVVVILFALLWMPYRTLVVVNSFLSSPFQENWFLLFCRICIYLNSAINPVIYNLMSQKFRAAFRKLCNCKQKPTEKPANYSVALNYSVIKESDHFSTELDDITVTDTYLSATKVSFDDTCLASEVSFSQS
Transient receptor potential cation channel subfamily V member 1 (Homo sapiens), sequence (Q8NER1 whole entry, looked up): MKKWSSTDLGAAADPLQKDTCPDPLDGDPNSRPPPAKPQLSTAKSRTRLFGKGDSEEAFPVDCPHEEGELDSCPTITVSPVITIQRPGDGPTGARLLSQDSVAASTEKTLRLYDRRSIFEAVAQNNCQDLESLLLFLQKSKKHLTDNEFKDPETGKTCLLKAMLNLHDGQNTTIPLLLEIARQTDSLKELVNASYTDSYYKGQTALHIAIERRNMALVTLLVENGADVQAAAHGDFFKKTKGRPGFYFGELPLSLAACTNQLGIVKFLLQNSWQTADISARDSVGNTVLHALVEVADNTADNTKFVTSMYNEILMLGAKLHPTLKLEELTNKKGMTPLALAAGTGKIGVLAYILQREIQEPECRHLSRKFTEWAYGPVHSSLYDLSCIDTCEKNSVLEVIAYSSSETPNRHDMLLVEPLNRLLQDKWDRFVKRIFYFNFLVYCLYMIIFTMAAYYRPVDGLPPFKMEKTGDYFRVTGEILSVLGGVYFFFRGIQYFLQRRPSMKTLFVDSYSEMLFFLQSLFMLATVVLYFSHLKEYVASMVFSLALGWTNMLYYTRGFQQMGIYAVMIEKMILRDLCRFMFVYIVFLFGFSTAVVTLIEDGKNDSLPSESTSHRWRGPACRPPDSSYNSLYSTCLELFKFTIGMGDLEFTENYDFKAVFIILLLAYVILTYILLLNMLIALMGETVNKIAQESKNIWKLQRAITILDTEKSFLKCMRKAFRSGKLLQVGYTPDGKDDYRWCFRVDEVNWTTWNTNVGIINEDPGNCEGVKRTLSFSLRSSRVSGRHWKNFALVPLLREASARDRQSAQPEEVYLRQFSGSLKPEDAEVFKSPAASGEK
DNA repair nuclease/redox regulator APEX1 (Homo sapiens), sequence (P27695 whole entry, looked up): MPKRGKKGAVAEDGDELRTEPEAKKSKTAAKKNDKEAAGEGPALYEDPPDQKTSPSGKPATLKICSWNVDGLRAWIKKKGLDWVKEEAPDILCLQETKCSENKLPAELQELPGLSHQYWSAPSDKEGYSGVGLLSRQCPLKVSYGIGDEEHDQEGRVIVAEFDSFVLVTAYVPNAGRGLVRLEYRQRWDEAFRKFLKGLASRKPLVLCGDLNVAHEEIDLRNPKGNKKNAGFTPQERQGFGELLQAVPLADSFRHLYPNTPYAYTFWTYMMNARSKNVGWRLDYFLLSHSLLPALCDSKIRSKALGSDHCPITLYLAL
M-phase phosphoprotein 8 (Homo sapiens), sequence (Q99549 whole entry, looked up): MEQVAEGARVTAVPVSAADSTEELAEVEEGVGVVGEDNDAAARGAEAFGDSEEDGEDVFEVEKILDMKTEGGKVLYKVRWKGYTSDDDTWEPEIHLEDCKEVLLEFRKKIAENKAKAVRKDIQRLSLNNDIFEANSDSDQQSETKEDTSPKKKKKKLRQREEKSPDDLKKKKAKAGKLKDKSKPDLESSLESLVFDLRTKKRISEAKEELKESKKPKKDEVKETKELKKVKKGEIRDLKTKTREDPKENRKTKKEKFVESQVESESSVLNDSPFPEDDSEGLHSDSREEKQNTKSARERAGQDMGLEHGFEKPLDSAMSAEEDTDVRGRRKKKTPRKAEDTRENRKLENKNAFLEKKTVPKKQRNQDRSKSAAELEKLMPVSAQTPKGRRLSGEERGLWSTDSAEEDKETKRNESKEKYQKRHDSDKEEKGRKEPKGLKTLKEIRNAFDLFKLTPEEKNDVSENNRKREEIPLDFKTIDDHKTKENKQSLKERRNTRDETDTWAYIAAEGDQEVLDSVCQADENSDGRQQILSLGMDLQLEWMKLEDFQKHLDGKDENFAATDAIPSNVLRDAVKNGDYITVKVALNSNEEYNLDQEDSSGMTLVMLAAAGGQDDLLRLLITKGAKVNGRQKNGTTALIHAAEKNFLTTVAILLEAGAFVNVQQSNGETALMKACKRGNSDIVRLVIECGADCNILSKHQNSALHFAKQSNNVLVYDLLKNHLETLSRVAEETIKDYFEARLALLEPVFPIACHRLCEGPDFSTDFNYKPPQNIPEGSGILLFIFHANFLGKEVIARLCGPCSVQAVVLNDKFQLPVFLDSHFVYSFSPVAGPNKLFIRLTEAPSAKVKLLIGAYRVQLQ
Glutathione peroxidase 1 (Homo sapiens), sequence (P07203 whole entry, looked up): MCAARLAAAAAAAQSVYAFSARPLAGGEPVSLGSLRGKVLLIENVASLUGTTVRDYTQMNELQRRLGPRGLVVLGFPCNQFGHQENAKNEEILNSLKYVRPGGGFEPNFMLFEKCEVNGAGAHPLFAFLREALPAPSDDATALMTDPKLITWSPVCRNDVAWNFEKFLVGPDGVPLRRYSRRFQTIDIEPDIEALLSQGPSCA

Compound	Potency [1]	Potency [2]	Potency [3]	Potency [4]	outcome [5]	outcome [6]	activation [7] [%]	Potency [8]
CC12CCC3C(CCC4=C(O)C(=O)CCC43C)C1CCC2=O (stereo unspecified)	inactive	inactive	inactive	inactive	inactive	inactive	–	–
CCCN(CCC)[C@@H]1CCc2c(F)ccc(O)c2C1	inactive	inactive	inactive	–	inactive	inactive	-2.75	–
C[N+]1(C)C2CC(OC(=O)C(CO)c3ccccc3)CC1C1OC12 (stereo unspecified)	inactive	inactive	inactive	inactive	inactive	inactive	–	–
C#CCN(C)C(C)Cc1ccccc1 (stereo unspecified)	inactive	inactive	inactive	inactive	inactive	inactive	-5.25	–
COC(=O)C(N)CCCN=C(N)N[N+](=O)[O-] (stereo unspecified)	inactive	inactive	inactive	inactive	inactive	inactive	1.06	–
COc1ccc2c3c1O[C@H]1C(=O)CC[C@@]4(O)C(C2)N(CC2CC2)CCC314 (stereo partly specified)	inactive	inactive	inactive	inactive	inactive	inactive	2.19	–
COc1ccc2c(c1O)-c1cccc3c1C(C2)N(C)CC3 (stereo unspecified)	inactive	inactive	inactive	44.7 µM (active)	inactive	inactive	1.19	–
CCNC(=O)[C@H]1O[C@@H](n2cnc3c(N)ncnc32)[C@H](O)[C@H]1O	inactive	inactive	inactive	inactive	inactive	inactive	0	–
NNCc1cccc(O)c1	inactive	inactive	inactive	inactive	inactive	inactive	0.875	–
C/C1=C/C[C@@H](/C(C)=C/c2csc(C)n2)OC(=O)C[C@H](O)C(C)(C)C(=O)[C@H](C)[C@@H](O)[C@@H](C)CCC1	–	–	–	–	–	–	–	inactive
